Source: PubChem
The entries come from a sample that favours hits as a whole.
Shiga inhibitor = Shiga toxin inhibition; inhibition, % at 38.7 µM; 9.2% of 290,000 active; Vero cells, Shiga toxin protein synthesis inhibition reporter; in the data active = inhibition mostly above about 28%, no sharp cut-off; inactive = mostly below about 43%; note: 0% is about no effect
Tb PYK inh = T. brucei pyruvate kinase inhibition | AID 624173 | Potency, µM (top dose mostly 76.8 µM), without a hit: at the highest dose activity, negative = inhibition, hits mostly inhibitors | TbPYK enzyme, Kinase-Glo Plus ATP luminescence, 45 min | 0.12% of 410,000 active | Q57TT1; note: potency is the fitted concentration of half-maximal effect; % is set by controls: 0 for no effect and ±100 for the full control effect; nearly all actives have a fitted effect of over 50% in size
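Luminescence from Kinase-Glo Plus, added after a 45-minute room-temperature reaction, served as the end-point read-out. The enzyme and substrate were preincubated with compound before ADP (130 uM final) initiated turnover. Concentration-effect curves came from normalized qHTS data.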
LmPK inh = inhibitors of Leishmania mexicana pyruvate kinase | Potency, µM (titrated, usually from 57.5 µM), without a hit: top-dose activity change, negative = inhibition, most hits filed as inhibitors | 0.37% of 290,000 active | AID 1721 | purified LmPK, Kinase-Glo ATP luminescence, 1 h | Q27686; note: potency is the fitted concentration of half-maximal effect; % is set by controls: 0 for no effect and ±100 for the full control effect
Target sequence (Q27686 whole entry, looked up): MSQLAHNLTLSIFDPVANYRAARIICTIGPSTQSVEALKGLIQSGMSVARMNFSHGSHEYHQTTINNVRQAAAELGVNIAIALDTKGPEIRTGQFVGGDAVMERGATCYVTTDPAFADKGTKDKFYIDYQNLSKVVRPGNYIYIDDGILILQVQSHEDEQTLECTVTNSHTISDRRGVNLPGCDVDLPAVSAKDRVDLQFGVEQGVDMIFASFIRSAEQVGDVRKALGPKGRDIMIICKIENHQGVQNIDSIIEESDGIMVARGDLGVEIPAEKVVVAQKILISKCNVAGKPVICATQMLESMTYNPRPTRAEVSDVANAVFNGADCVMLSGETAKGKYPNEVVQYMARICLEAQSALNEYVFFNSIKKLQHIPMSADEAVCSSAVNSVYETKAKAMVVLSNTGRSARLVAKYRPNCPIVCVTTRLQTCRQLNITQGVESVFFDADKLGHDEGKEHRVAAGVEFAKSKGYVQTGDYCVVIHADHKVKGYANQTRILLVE
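In 50 mM imidazole pH 7.2 with 7 mM MgCl2, LmPK (0.1 nM) turned over PEP (0.5 mM) and ADP (0.1 mM) for 1 h at room temperature. Luciferase read-out of ATP.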
Cycloheximide cs = counter-screen for Shiga toxin inhibitors: cycloheximide protein synthesis inhibition. cell reporter, cycloheximide protein synthesis inhibition counterscreen. max response, %. 12% of 300,000 active; in the data active = max response mostly above about 13%, no sharp cut-off; inactive = mostly below about 14%; note: read at 38.3 µM for the half of the compounds with a filed dose; 0% is about no effect
Sm TGR inh = inhibitors of Schistosoma mansoni thioredoxin glutathione reductase. Q962Y6. purified TGR, DTNB reduction, TNB absorbance 405 nm. Potency, µM (doses to about 114 µM), for inactives: top-dose activity change, negative = inhibition, usual class: inhibitors. 3% of 360,000 active. AID 485364; note: potency is the fitted concentration of half-maximal effect; % is set by controls: 0 for no effect and ±100 for the full control effect; nearly all actives have a fitted effect of over 60% in size
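Kinetic colorimetric format: TGR-catalysed, NADPH-driven DTNB reduction monitored via TNB absorbance. Enzyme dispensed at 20 nM; compound exposure 15 min at room temperature before reaction start.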
Giardia FBPA inh = inhibitors of Giardia lamblia fructose-1,6-bisphosphate aldolase | A8B2U2 | AID 2451 | purified Giardia FBPA | 0.71% of 290,000 active | Potency, µM (highest dose often 59.6 µM), for inactives: at the top dose activity, negative = inhibition, most hits filed as inhibitors; note: potency is the fitted concentration of half-maximal effect; % is set by controls: 0 for no effect and ±100 for the full control effect; nearly all actives have a fitted effect of over 55% in size
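Giardia FBPA (40 nM reagent) was preincubated 10 min at RT with compound (up to 57.5 uM final), then substrate plus GAPDH/TPI/NAD/arsenate coupling system with diaphorase/resazurin was added; resorufin fluorescence (525/598 nm) was read after 20 min.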
Starred values were filed as active, the others as inactive; u = inconclusive; x = no result shown; + = active, no number; [ ] = remark or other dose. Unless noted, calls come from the whole dose curve; as a rule, active = well fitted curve in the direction sought with a large enough effect; inconclusive = small, poorly fitted or top-dose-only effect, or another doubt; inactive = no such curve, though single readings can be large; an effect the other way counts as inactive or inconclusive.

SMILES | Shiga inhibitor | Tb PYK inh | LmPK inh | Cycloheximide cs | Sm TGR inh | Giardia FBPA inh
CCCCC(=O)Nc1ccccc1C(=O)OCC(=O)c1ccc2c(c1)OCCO2 | + | -7% | -10% | 38* | -5% | 0%
Cc1ccc(NC(=O)/C(C#N)=C/c2ccc(C)s2)c(C)c1 | 53 | 5% | 13% | 40* | 2% | 2%
O=C(Cc1ccccc1)N/N=C/c1ccc2c(c1)OCO2 | 72* | -16% | 2% | 34* | 27% | 8%
COc1ccc(OCC(=O)Nc2nc3c(s2)CCCC3)cc1 | 68* | 1% | 1% | 36* | -1% | x
C=CCSC(=C(C#N)C#N)c1cc2c([nH]1)CCCC2 | 3 | 3% | 4% | 25* | -34% | -13%
CC(=O)Nc1nnc(COc2ccc(Cl)cc2)s1 | 92* | -3% | 6% | 57* | 0% | -3%
Cc1cnc(NC(=O)c2sc(Nc3ccccc3)nc2N)o1 | 90* | -3% | -2% | 28* | 6% | -3%
O=C(Nc1ccc2nc(SCC(=O)N3CCOCC3)sc2c1)c1ccc(F)cc1 | x | -1% | x | x | 1% | x
C/C(=N\NC(=O)c1cccc(F)c1)c1ccc(NC(=O)Cc2ccccc2)cc1 | 48* | -5% | -1% | 42* | 3% | x
Nc1c2c(nc3sc4c(c13)CCCCC4)CCCCC2 | 59* | 1% | -14% | 51* | 3% | 0%
Nc1ccc(S(=O)(=O)c2ccccc2)nc1 | -6 | -19% | 3% | -4 | 2% | -4%
CCc1ccccc1C1=CC(=O)C[C@H](c2ccc(OC)cc2)C1 | x | -4% | x | x | x | x
CCCCSc1nnc2c(n1)[nH]c1ccccc12 | 128* | -13% | -1% | 46* | -6% | -5%
O=C(NCC1CCCO1)c1ccc2c3n(nc2c1)-c1ccccc1CO3 (configuration not stated) | 54* | 2% | -29% | 52* | -6% | -1%
CCCCCCOc1ccc(C(=O)O)cc1 | 42* | -9% | -7% | 16* | 5% | u
Cc1ccc(SCC(=O)NC(=O)Nc2ccc3c(c2)OCCO3)cc1C | -1 | 1% | 1% | -5 | -13% | -1%
Cc1ccc(C=Nc2ccccc2C(N)=O)cc1 | 71* | -2% | 16% | 47* | 1% | u
CS(=O)(=O)N1CCc2cc(C(=O)N3CCCCC3)ccc21 | 0 | 3% | 4% | -1 | -24% | 4%
O=C(Nc1ccc2c(c1)OCO2)c1cc(-c2ccc(O)cc2)on1 | 106* | 3% | -4% | 40* | -18% | 6%
CC1(C)CC(NC(=O)COc2ccc(Br)cc2Cl)CC(C)(C)N1 | -18 | 5% | -11% | 3 | -25% | x
O=C1NC(=O)/C(=C\c2ccsc2)N1 | 33 | 0% | 0% | -7 | 18% | -3%
CC(=O)OC[C@@H]1O[C@H](CCO/N=C(\C)CCN2CCCc3nc(C)c(C)cc32)C=C[C@@H]1OC(C)=O | x | x | x | x | x | 0%[12.9 µM]
COC(=O)c1cccc(NC(=O)NC(=O)c2ccc(Cl)cc2)c1 | -3 | 1% | -1% | 1 | 9% | 11%
N=C(N)SCc1ccccc1Cl | -4 | 0% | -3% | -1 | 7% | -10%
O=[N+]([O-])C1=CC=C2C(=NC3(CCCCC3)N2O)C1=NCCO | -8 | -19% | -29% | -3 | u | 7.1µM*
SMILES | Shiga inhibitor | Tb PYK inh | LmPK inh | Cycloheximide cs | Sm TGR inh | Giardia FBPA inh
COc1ccc(C2Cc3ccccc3C(=O)O2)cc1 (configuration not stated) | + | -2% | 3% | 19 | 6% | 0%
Cc1ccn2c(=O)nc(SCC(=O)c3ccc(Cl)cc3)nc2c1 | x | -2% | x | x | -1% | x
Cc1ccccc1-c1cc(=O)c2ccccc2o1 | x | 8% | x | x | x | x
COc1cc(-c2nc3cnccn3c2Nc2ccc(C(C)C)cc2)ccc1O | 73* | -7% | 1% | 29* | -9% | -1%
CN(Cc1ccccc1)C(=O)CSc1nnc(-c2ccco2)n1-c1ccccc1 | 24 | -19% | 5% | -3 | 32µM* | 0%
Cc1c(C(=O)NCc2ccc(Cl)cc2)sc2nc3n(c(=O)c12)CCC3 | x | -6% | x | x | -6% | x
COC(=O)c1ccccc1S(=O)(=O)N1CCc2nc(-c3ccc(OC)cc3C)c3c(c2C1)CO[C@@H](c1ccccc1)C3 | x | x | -2%[11.5 µM] | x | x | 5%[12.9 µM]
Cc1occc1C(=O)N/N=C/c1ccc(Br)s1 | 63* | -1% | 25µM* | 42* | -7% | -3%
COc1cc(OC)cc(C(=O)NCCn2ccc3ccccc32)c1 | -3 | -1% | 13% | 10 | 9% | -5%
Nc1ccc(O)cc1C(=O)OCC(=O)c1ccc(C2CCCCC2)cc1 | 145* | -16% | 0% | 61* | -4% | -15%
COc1cccc(OCCCCSc2ncccn2)c1 | 63 | -18% | 2% | 26 | -28% | 5%
O=C(CSCc1ccc(F)cc1)N1CCOCC1 | 82* | -7% | 17% | 58* | -4% | -15%
CCc1ccc(/C=N/NC(=O)c2cc(-c3cccc([N+](=O)[O-])c3)n[nH]2)cc1 | -9 | 1% | 3% | -1 | 4% | 5%
COc1cccc(C2=NO[C@@H]3C(=O)N(Cc4ccccc4)C(=O)[C@H]23)c1OC | 27 | 2% | 8% | 4 | 50µM* | -7%
Cc1nnc2sc(-c3ccc(N(C)C)cc3)nn2c1=O | 54* | -5% | -11% | 28* | -1% | 0%
Oc1ccc2c3c1O[C@H]1c4[nH]c5ccccc5c4C[C@@]4(O)C(C2)N(CC2CC2)CC[C@]314 | -8 | x | 15% | -2 | 18µM* | -12%
CCc1ccc2c(c1)C(c1ccc(N3CCOCC3)cc1)=NNC(c1ccncc1)=N2 | -34 | 4% | -1% | 1 | x | -2%
CCCCCCCCCC[Si](C)(C)CCC(=O)NC(Cc1ccc(C)cc1)c1ccccc1 (configuration not stated) | x | x | x | x | x | -5%
Cc1ccc(S(=O)(=O)CC(=O)N2CCCC2)cc1 | 16 | -1% | -1% | 8 | -20% | 7%
O=C(O)c1ccccc1Nc1ccc(CCc2ccc(Cl)c(Cl)c2)cc1 | 27* | x | x | 16* | x | u
COc1n[nH]c(C(=O)Nc2nc3ccccc3s2)c1[N+](=O)[O-] | 75* | -7% | -17% | 33* | x | u
Cc1cccc(/C=C\c2nc3ccccc3c(=O)[nH]2)c1 | 93* | -12% | -27% | 70* | -6% | 5%
Brc1ccc(Cn2c(-c3ccc(Br)o3)nc3ccccc32)o1 | 22 | -1% | -5% | 18* | 22µM* | -28%
